High-throughput results: PubChem BioAssay, The Scripps Research Institute Molecular Screening Center
Sampled rows, rich in hits. Any-hit rate of the full collection: about 1.1%.
GalR3 antagonist: blocks the human galanin receptor 3; O60755; HEK293 GalR3-CNG cAMP membrane potential fluorescence; galR3 body fused to GalR1 C-terminus; inhibition, % at 3 µM; actives 0.44% (n = 360,000); AID 651719;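 active = inhibition above the screen-wide average plus 3 SD, cut at about 13% in these data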;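 note: forskolin and galanin both at EC90 stimulate the cells; cAMP rise reported by CNG channel membrane potential dye signal; 0% = forskolin plus galanin with DMSO and 100% = forskolin alone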
SRC3 inh: human NCOA3 inhibition | Q9Y6Q9 | HEK293 GAL4-SRC3 luciferase reporter, luminescence | actives 0.17% (n = 360,000) | inhibition, % at 3.6 µM;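 active = inhibition above a per-campaign cutoff, the mean of all compounds plus 3 SD, cut at about 60% in these data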;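 note: 0% = DMSO-treated cells and 100% = gossypol-treated cells at 36 µM; higher means less SRC3-driven luciferase light from the GAL4 reporter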
Target sequence (Q9Y6Q9 whole entry, looked up, the tested form may be a part): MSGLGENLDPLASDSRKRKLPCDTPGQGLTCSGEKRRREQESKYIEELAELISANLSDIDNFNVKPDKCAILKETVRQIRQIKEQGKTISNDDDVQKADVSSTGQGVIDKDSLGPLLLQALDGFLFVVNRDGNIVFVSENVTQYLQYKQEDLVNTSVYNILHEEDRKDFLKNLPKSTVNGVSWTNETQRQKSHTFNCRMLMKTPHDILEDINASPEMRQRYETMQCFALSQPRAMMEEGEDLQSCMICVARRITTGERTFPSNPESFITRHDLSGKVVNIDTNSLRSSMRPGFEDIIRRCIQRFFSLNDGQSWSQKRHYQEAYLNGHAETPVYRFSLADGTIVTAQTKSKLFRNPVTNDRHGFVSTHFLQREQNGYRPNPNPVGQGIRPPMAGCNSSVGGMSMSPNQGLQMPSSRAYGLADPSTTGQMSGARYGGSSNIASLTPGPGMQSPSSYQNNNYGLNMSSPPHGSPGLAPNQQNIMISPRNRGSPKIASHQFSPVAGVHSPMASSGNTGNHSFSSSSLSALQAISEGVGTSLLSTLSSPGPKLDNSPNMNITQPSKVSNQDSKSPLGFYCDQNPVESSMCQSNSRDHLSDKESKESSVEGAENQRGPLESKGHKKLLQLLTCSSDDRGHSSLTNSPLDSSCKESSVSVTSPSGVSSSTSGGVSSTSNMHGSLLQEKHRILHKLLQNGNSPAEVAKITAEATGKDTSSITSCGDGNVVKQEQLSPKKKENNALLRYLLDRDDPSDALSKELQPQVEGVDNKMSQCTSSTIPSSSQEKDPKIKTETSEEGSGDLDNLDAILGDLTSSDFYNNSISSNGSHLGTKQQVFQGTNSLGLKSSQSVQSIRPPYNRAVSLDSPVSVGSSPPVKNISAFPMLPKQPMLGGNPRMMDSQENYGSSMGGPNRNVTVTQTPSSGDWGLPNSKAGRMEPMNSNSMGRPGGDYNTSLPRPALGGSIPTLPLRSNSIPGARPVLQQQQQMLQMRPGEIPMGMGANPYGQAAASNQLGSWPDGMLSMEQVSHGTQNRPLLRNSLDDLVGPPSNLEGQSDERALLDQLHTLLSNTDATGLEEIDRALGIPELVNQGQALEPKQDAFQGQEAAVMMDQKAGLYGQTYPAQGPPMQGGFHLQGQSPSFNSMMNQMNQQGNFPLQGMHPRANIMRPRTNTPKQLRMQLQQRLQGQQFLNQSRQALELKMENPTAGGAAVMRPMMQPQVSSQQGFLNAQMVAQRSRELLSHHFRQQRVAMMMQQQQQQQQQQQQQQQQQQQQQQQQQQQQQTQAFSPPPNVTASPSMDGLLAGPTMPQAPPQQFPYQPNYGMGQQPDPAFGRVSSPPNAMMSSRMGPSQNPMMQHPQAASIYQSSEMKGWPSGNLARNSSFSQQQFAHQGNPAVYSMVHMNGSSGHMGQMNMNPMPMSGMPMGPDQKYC
COUP-TFII inh: blocks human COUP-TFII nuclear receptor | inhibition, % at 8.6 µM | HEK293T NGFI-A luciferase reporter, luminescence | actives 0.7% (n = 370,000) | AID 686940 | P24468;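 active = inhibition above a per-plate cutoff, mean inhibition of test wells between control levels plus 3 SD, cut at about 38% in these data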;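 note: cells cotransfected with COUP-TFII expression vector driving the NGFI-A reporter; 0% = median of COUP-TF2 test wells and 100% = reporter-only cells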
SRC2 inh: inhibits human steroid receptor coactivator 2; Q15596; HEK293 GAL4-SRC2 luciferase reporter, luminescence; inhibition, % at 9 µM; actives 0.17% (n = 370,000); AID 651957;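 active = inhibition above the mean inhibition of all tested compounds plus 3 SD, set per campaign, cut at about 52% in these data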;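 note: 0% = DMSO treated cells and 100% = cells given Gossypol at 36 µM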
LRH-1 inv ag: NR5A2 inverse agonism in reporter assay. O00482. HEK293T StAR-luciferase reporter, LRH-1 transfected, 24 h. inhibition, % at 3.6 µM. actives 0.13% (n = 360,000). AID 602396;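 active = inhibition above the mean inhibition of all tested compounds plus 3 SD, cut at about 73% in these data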;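 note: 0% = DMSO wells and 100% = reporter-only cells lacking LRH-1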
SRC1 inh: inhibitors of human steroid receptor coactivator 1 (SRC1). Q15788. HEK293 GAL4-SRC1 luciferase reporter, luminescence. inhibition, % at 3.6 µM. actives 0.12% (n = 360,000). AID 588354;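 active = inhibition above the campaign mean plus 3 SD, with each screening campaign given its own cutoff, cut at about 60% in these data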;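 note: 0% = DMSO treated cells and 100% = gossypol at 36 µM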
GalR3 antag conf: confirmation of human galanin receptor 3 antagonists | shares compounds with GalR3 antagonist | HEK293 GalR3 CNG cAMP biosensor, membrane potential fluorescence; galR3 fused to GalR1 carboxy tail; challenged with forskolin and galanin at EC90 | inhibition, % at 3 µM | actives 59% (n = 1,600);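 active = inhibition above the primary screen's cutoff, the mean inhibition of all screened compounds plus 3 SD, cut at about 13% in these data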;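 note: 0% = forskolin plus galanin and 100% = forskolin alone with DMSO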
CNG parental: acts as nonspecific agonist in parental HEK-CNG cells; shares compounds with GalR3 antagonist; HEK293-CNG parental cells, cAMP membrane potential fluorescence; normalised: DMSO wells 0%, forskolin wells 100%; activation, % at 3 µM; actives 10% (n = 1,600); AID 652268; in the data active = activation above about 1.3%
* hit, by the source's call; . = no result given; ! = not active in a repeat.

SMILES	GalR3 antagonist	SRC3 inh	COUP-TFII inh	SRC2 inh	LRH-1 inv ag	SRC1 inh	GalR3 antag conf	CNG parental
Cc1ccc(C2C3=C(CC(C)(C)CC3=O)NC3=C2C(=O)c2ccccc23)cc1 (configuration not stated)	22*	11	-1	-9	8	5	19*	0
Cc1ccc(S(=O)(=O)N2CCOCC2)cc1C(=O)N1CCCC1	-7	0	6	8	-13	17	.	.
NCCCC[C@H](NC(=O)C1CCNCC1)c1nnc([C@@H](N)Cc2ccc(O)cc2)o1	.	-13	5	-2	15	0	-1	0
CCCCNC(=O)C1CCCN1C(=O)Nc1ccc(Cl)cc1 (configuration not stated)	.	.	-2	0	.	.	.	.
Cc1cc(=O)[nH]c2ccc(S(=O)(=O)NCc3ccccc3)cc12	57*	-17	-8	-10	12	-25	27*	0
COc1ccc(NC(=O)c2ccc(CNc3c(NC4CCCCC4)c(=O)c3=O)cc2)c(OC)c1	14*!	-13	-3	-35	-8	-8	4	0
COCCCN1C(=O)[C@H](CC(=O)NCc2cccc3ccccc23)[C@]2(C(=O)OC)CCCCC=C12	.	.	3	11	.	.	.	.
Cc1cc(C(=O)Nc2ccc(Cl)cc2)n(-c2ccccc2)n1	-8	-10	-21	-23	-21	-12	.	.
CCCc1cc(-c2[nH]ncc2-c2ccc3c(c2)OCCCO3)c(O)cc1O	4	0	11	-14	14	2	.	.
Cc1ccc2[nH]c3c(c2c1)CCCC3C(N)=O (configuration not stated)	-3	9	-9	-19	12	-3	.	.
O=C(Nc1ccccc1)Nc1cc([N+](=O)[O-])ccc1F	21*	10	13	14	-17	-7	-3	-1
O=C(Nc1cccc(N=Cc2cc(Cl)cc(Br)c2O)c1)c1ccco1	1	3	7	-4	15	-23	.	.
CC(C)(C)CN1C(N)=NC[C@@H]1Cc1ccccc1	.	-3	-68	-3	-6	-12	4	0
COc1ccccc1NC(=O)CSc1nc(N)c(-c2ccccc2)c(=O)[nH]1	46*	7	-24	-20	6	9	38*	1
CCOC(=O)c1sc(N2C(=O)C(O)=C(C(=O)c3ccc(C)o3)C2c2ccc(OC)c(OC)c2)nc1C (configuration not stated)	34*	-4	-4	-24	-28	-31	15*	0
CC(NCc1ccco1)C(=O)N1CCN(c2ccc(F)cc2)CC1 (configuration not stated)	.	.	-8	-33	.	.	.	.
COc1ccc2[nH]c3c(NCCCOC(C)C)ncnc3c2c1	-3	-69	-26	-49	-116	-81	.	.
Cc1ccc(-c2c(NC(=O)c3ccccc3)nc3ncccn23)cc1	.	.	10	6	.	.	.	.
Cc1nn(-c2ccccc2)c(Cl)c1C(=O)NC1CCCCC1	0	-1	-6	-21	-18	-9	.	.
CNC(=O)c1nnsc1S(=O)(=O)c1ccc(Cl)cc1	-2	16	7	41	-20	-13	.	.
O=C(COC(=O)c1cccc(Br)c1)Nc1ccc2[nH]c(=O)[nH]c2c1	32*	4	17	-13	-4	-5	49*	0
CCOC(=O)C1CCCCN1C(=O)[C@@H]1CC=C[C@@H]2CCN(c3ccccc3)C(=O)[C@@H]21 (some centres not stated)	.	.	-9	.	.	.	.	.
O=C(Nc1cccc(N=Cc2cc(Br)cc(Br)c2O)c1)c1ccco1	17*	-7	5	-30	1	-29	14*	0
C=CCN1[C@@H](C)COc2cc(N3CCCC3)ccc2S1(=O)=O	.	.	-15	0	.	.	.	.
CCCOc1nc2ccccc2cc1/C=C/C(=O)O	14*	20	10	-9	-20	-12	6	1
SMILES	GalR3 antagonist	SRC3 inh	COUP-TFII inh	SRC2 inh	LRH-1 inv ag	SRC1 inh	GalR3 antag conf	CNG parental
CCOC(=O)c1c(C)[nH]c(C(=O)COC(=O)[C@H](C)NC(=O)c2ccccc2Cl)c1C	18*	-39	-25	-26	-26	-30	14*	0
CCN(CC)S(=O)(=O)c1ccc(N2CCOCC2)c(NC(=O)CCOc2ccccc2)c1	-1	7	13	10	6	-1	.	.
COc1ccc(-n2c(C)cc(C(=O)COC(=O)Cn3cnc4ccccc43)c2C)cc1	100*	15	15	-11	18	-5	89*	0
CCOC(=O)CNC(=O)CSc1nnc(-c2ccc(C(C)(C)C)cc2)n1-c1ccc(Cl)cc1	.	.	13	-7	.	.	.	.
Cc1ccc(OCC(=O)OCC(=O)Nc2sccc2C(N)=O)cc1C	27*	-8	-14	10	3	-9	3	0
CCCCN1C[C@@H](COCc2ccccc2)Oc2cc(F)ccc2S1(=O)=O	.	.	5	35	.	.	.	.
CCOC(=O)Cc1nc(N2CCCN(C(C)=O)CC2)c2c(C)c(C(=O)OCC)sc2n1	.	.	10	-12	.	.	.	.
Cc1ccc(S(=O)(=O)N2CCCC2C(c2ccccc2O)c2cn(C)c3ccccc23)cc1 (configuration not stated)	.	.	6	-4	.	.	.	.
CC1=CC(C)(C)N2C(=O)C(=Nc3ccc(O)cc3)c3cccc1c32	16*	-2	6	-5	-15	-18	2	1
CCN(CC(=O)Nc1ccc2c(c1)OCCO2)C(=O)/C=C/c1ccc(F)cc1	13*	-9	-19	-44	-24	-16	28*	2.4*
COC(=O)[C@]12C[C@H](CC(=O)NCc3ccc(C)o3)C(=O)N(CCc3ccc(OC)c(OC)c3)C1=C[C@H](C(C)C)O[C@@H]2C1CC1	.	.	-5	-6	.	.	.	.
COc1ccc(-c2nc(C#N)c(NCc3ccc(F)cc3)o2)cc1OC	13*	-13	7	4	-13	-20	25*	0
COc1ccc2[nH]cc(C(C)c3ccccc3O)c2c1 (configuration not stated)	.	.	-8	11	.	.	.	.
Oc1ccc(CNc2cccnc2)c2cccnc12	.	.	-13	.	.	.	.	.
CCCCCC(=O)NC1CCCCN(Cc2cccc(Cl)c2)C1=O (configuration not stated)	.	.	-12	-10	.	.	.	.
CCOc1cc(/C=C2\CCC/C(=C\c3cc(Cl)c(O)c(OCC)c3)C2=O)cc(Cl)c1O	24*	49	9	-20	41	20	53*	0
COc1ccc(/C=N/NC(=O)CN(CCc2ccccc2)S(=O)(=O)c2ccc(NC(C)=O)cc2)cc1OC	17*	-8	-11	-38	0	-2	29*	0
